# From PubChem BioAssay AID1445 (SRMLSC, 2008)
# In all, about 220,000 compounds went through this assay and about 910 (0.41%) were called active.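 The calls were made as follows: active = primary inhibition above the hit cutoff, then over 50% inhibition at one or more dose response concentrations (cut at about 23% in these data, passing the limit was not always enough); inconclusive = conflicting primary data, or primary hits not chosen for dose response; inactive = low primary inhibition, or under 50% at every dose.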 For the sample, actives were picked, then their nearest neighbours and some compounds at random. Results with a measured potency or affinity are listed apart.
# Target: Aminopeptidase N (Plasmodium falciparum (isolate 3D7)) (UniProt O96935)
# Sequence (O96935 whole entry, looked up): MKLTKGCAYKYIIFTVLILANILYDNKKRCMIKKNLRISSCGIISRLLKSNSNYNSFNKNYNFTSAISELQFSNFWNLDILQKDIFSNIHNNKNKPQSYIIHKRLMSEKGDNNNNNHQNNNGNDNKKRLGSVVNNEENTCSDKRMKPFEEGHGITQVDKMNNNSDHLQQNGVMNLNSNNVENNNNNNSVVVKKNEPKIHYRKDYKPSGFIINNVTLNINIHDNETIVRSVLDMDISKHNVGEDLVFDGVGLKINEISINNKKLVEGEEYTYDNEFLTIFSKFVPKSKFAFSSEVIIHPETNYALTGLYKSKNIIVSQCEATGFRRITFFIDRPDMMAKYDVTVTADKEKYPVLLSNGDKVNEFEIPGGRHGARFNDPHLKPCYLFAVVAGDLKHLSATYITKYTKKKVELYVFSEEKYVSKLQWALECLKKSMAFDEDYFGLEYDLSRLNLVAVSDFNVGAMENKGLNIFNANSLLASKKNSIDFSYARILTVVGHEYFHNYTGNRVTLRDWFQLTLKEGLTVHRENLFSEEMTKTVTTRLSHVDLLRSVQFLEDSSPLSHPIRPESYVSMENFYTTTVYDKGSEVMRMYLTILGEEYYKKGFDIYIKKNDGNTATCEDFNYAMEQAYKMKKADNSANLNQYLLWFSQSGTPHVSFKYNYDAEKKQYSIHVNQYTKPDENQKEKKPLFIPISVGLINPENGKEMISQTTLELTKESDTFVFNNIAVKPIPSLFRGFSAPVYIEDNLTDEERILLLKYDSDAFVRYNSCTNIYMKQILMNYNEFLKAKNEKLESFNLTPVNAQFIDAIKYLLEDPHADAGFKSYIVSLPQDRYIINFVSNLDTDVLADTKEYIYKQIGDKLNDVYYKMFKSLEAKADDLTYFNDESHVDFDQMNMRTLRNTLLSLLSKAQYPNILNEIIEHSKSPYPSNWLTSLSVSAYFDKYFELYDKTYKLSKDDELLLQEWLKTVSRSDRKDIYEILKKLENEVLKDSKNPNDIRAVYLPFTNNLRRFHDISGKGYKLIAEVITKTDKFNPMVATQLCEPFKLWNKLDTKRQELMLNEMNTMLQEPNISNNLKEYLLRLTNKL
# Experiment: P. falciparum M1AAP inhibitors, biochemical, fluorogenic H-Leu-NHMec substrate, 1536-well (AID 1445);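 also: plate controls were DMSO full reaction for no effect and no enzyme background for full effect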
# Conditions: recombinant M1AAP, H-Leu-NHMec fluorogenic kinetic assay; at 30 µM, hits give high values unless noted
row,SMILES,inhibition
1,CCOC(=O)C1ON2CCCCC2C1(O)C(F)(F)F (stereo not given),4.11% (inactive)
2,O=C(CSc1nnc(SCc2ccc(Cl)cc2)s1)N/N=C/c1ccccc1C(=O)O,2.73% (inactive)
3,CCOC(=O)C1=C(O)C(=O)N(c2ccc(S(N)(=O)=O)cc2)C1c1ccc(Br)cc1 (stereo not given),0.8% (inactive)
4,C=CCn1c(-c2ccccc2[N+](=O)[O-])n[nH]c1=S,-1.25% (inactive)
5,CC(=O)c1cccc(-n2nnnc2SCC(=O)Nc2cccc(NC(=O)c3ccco3)c2)c1,8.36% (inactive)
6,COc1cc(/C=N/NC(=O)C(Cc2c[nH]c3ccccc23)NC(=O)OCC(C)C)cc([N+](=O)[O-])c1OCc1ccccc1 (stereo not given),9.91% (inactive)
7,Cc1[nH]c(=O)c(C#N)c(C)c1Cc1ccc(Cl)cc1Cl,4.22% (inactive)
8,O=[N+]([O-])c1ccc(Oc2c(F)c(F)nc(N3CCCC3)c2F)cc1,1.61% (inactive)
9,CCOC(=O)C(=O)c1c(-c2ccc(C)cc2)nc2ccccn12,10.6% (inactive)
10,O=C1OCC=C1NNC(=O)c1cccnc1,4.75% (inactive)
11,CCCc1nc(C)c(-c2ccc(OC)c(OC)c2)c(=O)[nH]1,2.27% (inactive)
12,COc1cccc(-n2cc(CN(C)Cc3nc(Cc4ccccc4)no3)cn2)c1,0.62% (inactive)
13,O=C(c1ccco1)n1nc(-c2cccnc2)nc1NCc1ccco1,16.8% (inactive)
14,CCN1CCN(C(=O)C2CCN(Cc3cc(Cl)ccc3O)CC2)CC1,0.1% (inactive)
15,O=C(O)c1cc(-c2ccco2)nc2cc3ccccc3cc12,15.5% (inactive)
16,CCOc1ccc2nc(NC(=O)CSc3ccccc3)sc2c1,8.9% (inactive)
17,N#Cc1c(N2C(=O)Nc3ccccc3N2O)sc2c1CCCCCC2,11.8% (inactive)
18,CCOC(=O)C1CCCN(CC(=O)/C=C2/N(C)c3ccccc3C2(C)C)C1 (stereo not given),9.72% (inactive)
19,Cc1ccc(-c2noc(CN(C(=O)C(c3ccccc3)c3ccccc3)C(C)C)n2)cc1,5.44% (inactive)
20,CCCN1C(=O)/C(=C/c2c(NCCCOC(C)C)nc3c(C)cccn3c2=O)SC1=S,-6.67% (inactive)
21,C/C=C/c1ccc(OCCOc2ccc(C=O)cc2)c(OC)c1,9.05% (inactive)
22,O=C1NC(=O)/C(=C\c2ccccc2OCc2ccccc2)S1,12.7% (inactive)
23,C=CCn1c(SCC(=O)NC23CC4CC(CC(C4)C2)C3)nc(O)cc1=O,24.7% (active)
24,C=C1C(C(=O)Nc2cccc(OC)c2)C1C(=O)Nc1cccc(OC)c1 (stereo not given),4.96% (inactive)
25,Nc1ccccc1SCc1ccccc1Cl,1.31% (inactive)
26,CNc1oc(/C=C/c2ccccc2)nc1C#N,3.76% (inactive)
27,O=C(NCc1ccccc1)c1nc2ccccc2s1,1.19% (inactive)
28,O=C(Cc1c[nH]c2ccccc12)N/N=C/c1ccccc1O,20.7% (inactive)
29,O=c1nc2n(c3ccc(Br)cc13)CCS2,1.45% (inactive)
30,O=C(CSc1nnnn1-c1cccc2ccccc12)NC(C(=O)O)(c1ccccc1)c1ccccc1,23.1% (inactive)
